Results: PubChem BioAssay (NCATS)
“And” between values parts separate entries of the source, which are not always exact repeats. Identical values can stand only once. Inconclusive results are not listed. The source made the active and inactive calls. Calls follow the shape of the dose curve; as a rule, active = well fitted cell-killing curve with a large enough effect; inconclusive = small, poorly fitted or top-dose-only effect, or effect the other way; inactive = flat fitted curve, though single readings scatter.

Test: qHTS assay for cell viability of HEK293 cells (AID 743288); also: nearly all actives have a fitted effect of over 50% in size
Conditions: ATP luminescence (CellTiter-Glo), 18 h, hits give low values
Source text: National Center for Advancing Translational Sciences [NCATS]
NIH Chemical Genomics Center [NCGC]
U.S. Environmental Protection Agency [EPA]
National Institutes of Environmental Health Sciences [NIEHS]
National Toxicology Program [NTP]
U.S. Food and Drug Administration [FDA]
The CellTiter-Glo Luminescent Cell Viability Assay (Promega, Madison, WI) is a homogeneous method to determine the number of viable cells in culture based on quantitation of the ATP present, which signals the presence of metabolically active cells. This cell viability assay was used to screen environmental chemicals in the Hek293 cell line.
Tox21 Assay Protocol Summary:
Cell viability after compound treatment was measured using a luciferase-coupled ATP quantitation assay (CellTiter-Glo viability assay, Promega, Madison, WI) in parental HEK293 cells. Total intracellular ATP content corresponds to the number of metabolically competent cells after compound treatment. The cells were dispensed at 2,000 cells/5 uL/well in 1,536-well white/solid bottom assay plates using a Flying Reagent Dispenser (Aurora Discovery, San Diego, CA). The cells were incubated a minimum of 5 h at 37 C, followed by the addition of 23 nL of compounds dissolved in DMSO, positive controls or DMSO only using a pintool work station (Kalypsys, San Diego, CA). The assay plates were incubated for 18 h at 37 C, followed by the addition of 5 uL/well of CellTiter-Glo reagent. After 30 min incubation at room temperature, the luminescence intensity of the plates was measured using a ViewLux plate reader (PerkinElmer, Shelton, CT).
% is scaled to controls: 0 for no effect and ±100 for the full control effect.

Compound | max response
NC(=O)c1cccc([N+](=O)[O-])c1 | -1.82% (inactive)
Clc1ccc(Cl)c(Cl)c1Cl | 5.4% (inactive) and -1.16% (inactive)
CC(=O)OC(C)C | 1.6% (inactive)
Nc1cc(Cl)c([N+](=O)[O-])cc1O | -3.32% (inactive)
C/C(C=O)=C/c1ccccc1 | 5.25% (inactive)
O=C1NC(=O)c2cc([N+](=O)[O-])ccc21 | -4.71% (inactive)
CC(C)(O)CCC(C)(C)O | 2.13% (inactive)
CCOc1ccccc1N | 0.362% (inactive)
Cc1cc(C)cc(N)c1 | -3.25% (inactive)
C=CC(=O)NC(C)C | -0.14% (inactive)
CCC(O)C(C)(C)C (stereo not given) | -6.59% (inactive)
CC/C=C1/OC(=O)c2ccccc21 | -15.4% (inactive)
C=C(C)C(=O)OCCCCCC | 6.76% (inactive)
Cc1ccccc1C#N | -0.799% (inactive)
CN(C)CCCCl | 7.77% (inactive)
CCNc1cc(O)ccc1C | 2.21% (inactive)
CSCCC=O | 1.22% (inactive)
Nc1cccc(N)c1 | 5.39% (inactive)
Oc1c(Cl)ccc(Cl)c1Cl | 4.44% (inactive)
ClC/C=C/CCl | 4.84% (inactive)

Compound | max response
Cc1ccc(C)c([N+](=O)[O-])c1 | 4.94% (inactive)
O=[N+]([O-])c1ccccc1CCO | -3.96% (inactive)
COC(=O)CC#N | 6.11% (inactive)
Cc1cccc(C)c1[N+](=O)[O-] | -0.503% (inactive) and 0.264% (inactive)
NC(=O)c1ccccc1[N+](=O)[O-] | 7.1% (inactive)
c1ccc2c(c1)ccc1ncccc12 | 0.663% (inactive)
NC(=O)NC(N)=O | -4.97% (inactive)
N#Cc1ccccc1 | 7.56% (inactive)
O=c1[nH][nH]c(=O)c2cc([N+](=O)[O-])ccc12 | -7.38% (inactive)
C1CCC2OC2C1 (stereo not given) | -1.95% (inactive)
N#CCc1ccccc1[N+](=O)[O-] | -6.51% (inactive)
CCC(C)(C)C(=O)O | -3.48% (inactive)
Nc1cccc2c(=O)[nH][nH]c(=O)c12 | 0.895% (inactive)
CCCC=O | -2.32% (inactive)
COc1cccc2sc(N)nc12 | -3.84% (inactive)
CCCCOCCOCCSC#N | 5.15% (inactive)
BrC(Br)C(Br)Br | 6.64% (inactive)
O=C(O)c1ccc(CO)o1 | 11.8% (inactive)
C[C@@H]1CC2(OC3C[C@@]4(C)C5=CC[C@H]6C(C)(C)C(O[C@@H]7OC[C@@H](O)[C@H](O)[C@H]7O)CC[C@@]67C[C@@]57CC[C@]4(C)C31)OC(O)C1(C)OC21 (stereo not given in full) | -9.95% (inactive)
CC(O)COC(C)(C)C (stereo not given) | -14.3% (inactive)
